# Unmarked numbers belong to inactive results. Results filed as inconclusive are left out. A call without a number means that no potency is given here. The source made the active and inactive calls. Unless noted, calls come from the whole dose curve; as a rule, active = well fitted curve in either direction with a large enough effect (not every such curve was filed as active); inconclusive = small, poorly fitted or top-dose-only effect, or another doubt; inactive = flat fitted curve, though single readings scatter. Peptide text beside a SMILES is read from it.
# What was measured:
# [1] = molecular target: Cytochrome P450 1A2 (Homo sapiens) (UniProt P05177); test: p450-cyp1a2 (AID 410; calls by dose curve; note: potency is the fitted concentration of half-maximal effect)
# Outline: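 20nM CYP1A2, 100uM Luciferin-ME (=Km), 100mM KPO4; cpd 10 min RT; +NADPH regen, 60 min RT; stop/detect 20 min; luminescence. Normalized to furafylline 57 uM = full inhibition.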
# [2] = Stat Signaling Pathway (AID 446);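 note: ME-180 cervical cancer cells given 40 pM IL-6 alongside compound; SIE-controlled beta-lactamase reporter measured as 460/530 nm FRET emission ratio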
# Outline: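 FRET read-out (405 nm excitation, 460/530 nm emission) of a beta-lactamase reporter under a STAT-inducible element in ME-180 cervical carcinoma cells. Cells with compound receive 40 pM IL-6 for 5 h. Values are normalised to AC90 stimulation and AC90 JAK-inhibitor controls.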
# [3] = molecular target: Mitogen-activated protein kinase 10 (Mus musculus) (UniProt Q61831); test: JNK3 AlphaScreen Assay (AID 530);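 note: kinase came from lysate of stimulated human HepG2 cells; signal reports phosphorylation of biotinylated GST-cJun 1-79 at Ser73 with 10 µM ATP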
# Outline: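 Kinase buffer: 20 mM Tris-HCl pH 7.6, 10 mM MgCl2, 1 mM DTT, 0.1 mM Na3VO4, 0.01% Tween-20; ATP 10 uM. Substrate biotin-GST-cJun(1-79), enzyme from activated HepG2 lysates. Detection by Ser73 phospho-antibody AlphaScreen.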
# [4] = Cell Viability - BJ (AID 421; calls by dose curve;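 note: potency is the fitted concentration of half-maximal effect; cells exposed to compound for 40 hours at 37 °C before readout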); details: BJ fibroblast viability, qHTS
# Outline: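 Cytotoxicity as drop in intracellular ATP (CellTiter-Glo, 20 min RT) after 40 hr compound exposure of BJ fibroblasts at 37 °C. Titrations scaled between DMSO and 100 uM tamoxifen, Hill-fitted for AC50.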
# [5] = Cell Viability - Jurkat (AID 426;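 active = dose-dependent loss of cell ATP signal giving a full or clear fitted curve, ranked by lower potency value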;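 note: potency is the fitted concentration of half-maximal effect; cells exposed to compound for 40 hours at 37 °C before ATP read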); details: qHTS
# Outline: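 Luminescent ATP read-out (CellTiter-Glo, 20 min at room temperature) after 40 hr compound exposure at 37 °C of Jurkat E6-1 cells, 5000/well. Decreased ATP taken as cytotoxicity; AC50 from standard Hill equation.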
# [6] = Cell Viability - Hek293 (AID 427;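 active = compounds whose dose-response curve shows a full or clear partial loss of cell viability, called from curve shape rather than a numeric limit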;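 note: potency is the fitted concentration of half-maximal effect; cells exposed to compound for 40 hours at 37 °C before reading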); details: qHTS
# Outline: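 Luminescent ATP content (CellTiter-Glo, 20 min at room temperature) was measured after a 40 hr, 37 °C compound exposure of HEK293 cells. AC50 values came from Hill-equation fits of qHTS concentration-response data normalized to DMSO and 100 uM tamoxifen.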
# [7] = Cell Viability - HepG2 (AID 433; calls by dose curve;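 note: potency is the fitted concentration of half-maximal effect; potency for ATP loss meaning cytotoxicity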); details: qHTS
# Outline: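 Read-out is luciferase-based quantitation of cellular ATP as a measure of viable HepG2 cells after 40 h treatment at 37 °C. Signal decrease is scaled between DMSO-only and 100 uM tamoxifen controls, with AC50 fitted by the Hill equation.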
# [8] = Cell Viability - MRC5 (AID 434; calls by dose curve;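 note: potency is the fitted concentration of half-maximal effect; cells exposed to compound for 40 hours at 37 °C; potency reflects cytotoxicity seen as loss of intracellular ATP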); details: MRC5 lung fibroblast viability, qHTS
# Outline: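 AC50 values come from Hill-equation fits of intracellular ATP loss, measured by CellTiter-Glo luminescence. Normal lung fibroblasts (MRC5) had 40 hr compound treatment at 37 C, normalized between DMSO and 100 uM tamoxifen.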
# [9] = Cell Viability - SK-N-SH (AID 435; calls by dose curve; note: potency is the fitted concentration of half-maximal effect); details: SK-N-SH neuroblastoma cell viability qHTS
# Outline: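 Luminescent ATP signal served as the viability read-out after 40 hours of compound treatment of human neuroblastoma SK-N-SH cells. Concentration-response data, scaled between DMSO and 100 uM tamoxifen, gave AC50 values by standard Hill modeling.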
# [10] = Cell Viability - N2a (AID 540; active = well fitted curve in the direction sought with a large enough effect; an effect the other way counts as inactive or inconclusive; note: nearly all actives have a fitted effect of over 45% in size); details: N2a mouse neuroblastoma cell viability; activity change, negative = cytotoxicity: at 92.2 µM (top of the series)
# Outline: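 N2a mouse neuroblastoma, 1500 cells/well, 5 hr settle; compound 40 hr, 37 °C; CellTiter-Glo 20 min RT; luminescence; Hill-fit AC50.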
# [11] = Cell Viability - NIH 3T3 (AID 541; active = well fitted curve in the direction sought with a large enough effect; an effect the other way counts as inactive or inconclusive; note: nearly all actives have a fitted effect of over 25% in size)
# Outline: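 qHTS format; 40 hr compound exposure, 37 °C; CellTiter-Glo luminescence (cellular ATP) read-out after 20 min at RT. Decrease in ATP = cytotoxicity; AC50 from standard Hill fit.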
# [12] = Cell Viability - HUV-EC-C (AID 542; active = well fitted curve in the direction sought with a large enough effect; an effect the other way counts as inactive or inconclusive; note: nearly all actives have a fitted effect of over 35% in size)
# Outline: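 Luminescent ATP read-out (CellTiter-Glo, 20 min room temperature) after 40 hr compound treatment of HUV-EC-C cells at 37 °C. Concentration-response data fitted with the standard Hill equation to give AC50; tamoxifen and doxorubicin served as positive controls.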
# [13] = Cell Viability - H-4-II-E (AID 543; active = well fitted curve in the direction sought with a large enough effect; an effect the other way counts as inactive or inconclusive; note: nearly all actives have a fitted effect of over 35% in size)
# Outline: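 qHTS, rat hepatoma H-4-II-E, 1500 cells/well; 40 hr compound exposure, 37 °C; CellTiter-Glo ATP luminescence after 20 min RT; AC50 by standard Hill fit.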
# [14] = Cell Viability - SH-SY5Y (AID 544; active = well fitted curve in the direction sought with a large enough effect; an effect the other way counts as inactive or inconclusive; note: nearly all actives have a fitted effect of over 55% in size)
# Outline: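 SH-SY5Y, 1500 cells/well, 5 hr pre-incubation 37 °C; cpd 40 hr 37 °C; CellTiter-Glo 20 min RT; luminescence (ATP) read. qHTS concentration-response, Hill fit → AC50. Tamoxifen, doxorubicin as positive controls.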
# [15] = Cell Viability - Mesenchymal (AID 546; active = well fitted curve in the direction sought with a large enough effect; an effect the other way counts as inactive or inconclusive;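 note: cells exposed to compound for 40 hours before reading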)
# Outline: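 CellTiter-Glo luminescence (intracellular ATP, 20 min room temperature) after 40 hr compound exposure at 37 °C of 1000 glomerulus-derived human kidney mesenchymal cells/well; AC50 values obtained by fitting qHTS concentration-response data to the Hill equation.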
# [16] = AP1 Signaling Pathway (AID 357);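 note: ME-180 reporter cells stimulated with EGF at its EC50 level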
# Outline: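 AP-1-bla ME-180 cells, Opti-MEM + 0.5% dialyzed FBS, plated overnight 37 °C. Cpd titration + EC50 EGF, 5 h 37 °C. CCF4 2.5 h RT; ex 405, em 460/530 ratio → %activity, AC50.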
# [17] = NFAT Signaling Pathway (AID 444); details: Jurkat NFAT-bla M1, carbachol, beta-lactamase ratio, 5 h;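 note: carbachol stimulus at about its EC50 of 1 µM final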
# Outline: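 Read-out: CCF4 FRET ratio (460 nm/530 nm) after 1 h RT dye loading, used for %activity and AC50 from titration series. Cells: Jurkat NFAT-β-lactamase/M1 line, treated with compound plus 1 uM carbachol for 5 h, 37 °C.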
# [18] = molecular target: Glucocorticoid receptor (Homo sapiens) (UniProt P04150); test: GR-GFP Redistribution (AID 450;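 active = compounds whose dose series gives a full or clear partial fitted curve of increased nuclear translocation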; note: potency is the fitted concentration of half-maximal effect); details: U2OS GR-GFP nuclear translocation, laser cytometry, 2 h
# [19] = molecular target: Glucocorticoid receptor (Homo sapiens) (UniProt P04150); test: GR-EFC Redistribution (AID 451; calls by dose curve; note: potency is the fitted concentration of half-maximal effect); details: CHO-K1 GR-EFC translocation, beta-gal luminescence, 2 h
# Outline: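 Translocation of GR-ED fusion to nuclear EA restores b-gal, read by luminescence after 1 h room-temperature detection. Engineered CHO-K1 biosensor cells, 1,000/well, exposed 2 h at 37 C to titrations up to 46 uM final.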
# [20] = molecular target: 3',5'-cyclic-AMP phosphodiesterase 4B (Homo sapiens) (UniProt Q07343); test: qHTS Assay for Inhibitors of PDE-IV (AID 607; active = well fitted activation curve with a large enough effect in the main read-out, with a control signal flat, not every such curve was filed as active)
# Outline: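 Cell-based read-out of cAMP via a modified cyclic nucleotide-gated channel and membrane potential dye (535/590 nm) in HEK293 cells expressing PDE4 endogenously. Compounds tested up to 22.9 uM final; 100 uM RO 20-1724 reference.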
# Sequence of Glucocorticoid receptor (Homo sapiens) (P04150 whole entry, looked up, the tested form may be a part): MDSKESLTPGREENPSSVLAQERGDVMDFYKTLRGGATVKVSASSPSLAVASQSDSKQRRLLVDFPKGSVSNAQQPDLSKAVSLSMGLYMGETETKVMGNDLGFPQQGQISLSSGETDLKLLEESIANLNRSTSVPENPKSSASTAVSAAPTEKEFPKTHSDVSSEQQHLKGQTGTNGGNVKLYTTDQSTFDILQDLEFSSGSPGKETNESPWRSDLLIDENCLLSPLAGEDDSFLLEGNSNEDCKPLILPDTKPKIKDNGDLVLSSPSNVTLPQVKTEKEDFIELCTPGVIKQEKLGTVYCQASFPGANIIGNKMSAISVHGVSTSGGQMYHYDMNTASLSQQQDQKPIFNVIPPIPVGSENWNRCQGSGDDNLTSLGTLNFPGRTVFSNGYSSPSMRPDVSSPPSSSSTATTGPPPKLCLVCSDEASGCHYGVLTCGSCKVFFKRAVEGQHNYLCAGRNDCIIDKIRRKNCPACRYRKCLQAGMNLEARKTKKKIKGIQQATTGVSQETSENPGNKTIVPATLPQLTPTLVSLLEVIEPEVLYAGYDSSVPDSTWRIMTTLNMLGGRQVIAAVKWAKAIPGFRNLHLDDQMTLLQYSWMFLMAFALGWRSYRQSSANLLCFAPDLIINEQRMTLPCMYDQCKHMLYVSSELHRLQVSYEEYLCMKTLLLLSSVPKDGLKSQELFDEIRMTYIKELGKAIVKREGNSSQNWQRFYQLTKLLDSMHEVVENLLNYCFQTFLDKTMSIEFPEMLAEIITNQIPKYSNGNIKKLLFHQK
# Sequence of Cytochrome P450 1A2 (Homo sapiens) (P05177 whole entry, looked up): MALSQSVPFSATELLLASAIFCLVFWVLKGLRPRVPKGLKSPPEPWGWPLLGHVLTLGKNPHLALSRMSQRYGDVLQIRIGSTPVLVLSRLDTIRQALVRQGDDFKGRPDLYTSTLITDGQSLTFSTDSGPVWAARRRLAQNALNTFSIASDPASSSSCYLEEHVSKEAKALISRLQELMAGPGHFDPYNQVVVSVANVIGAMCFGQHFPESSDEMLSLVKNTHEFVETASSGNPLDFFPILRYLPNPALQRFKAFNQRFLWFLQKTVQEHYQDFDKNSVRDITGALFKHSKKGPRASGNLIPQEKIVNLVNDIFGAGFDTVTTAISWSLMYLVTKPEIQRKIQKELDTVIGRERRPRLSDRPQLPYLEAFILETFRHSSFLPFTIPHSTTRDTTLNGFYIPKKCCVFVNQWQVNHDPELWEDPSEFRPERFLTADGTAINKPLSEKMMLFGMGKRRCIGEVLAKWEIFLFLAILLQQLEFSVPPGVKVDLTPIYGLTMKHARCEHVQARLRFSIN
# Sequence of 3',5'-cyclic-AMP phosphodiesterase 4B (Homo sapiens) (Q07343 whole entry, looked up): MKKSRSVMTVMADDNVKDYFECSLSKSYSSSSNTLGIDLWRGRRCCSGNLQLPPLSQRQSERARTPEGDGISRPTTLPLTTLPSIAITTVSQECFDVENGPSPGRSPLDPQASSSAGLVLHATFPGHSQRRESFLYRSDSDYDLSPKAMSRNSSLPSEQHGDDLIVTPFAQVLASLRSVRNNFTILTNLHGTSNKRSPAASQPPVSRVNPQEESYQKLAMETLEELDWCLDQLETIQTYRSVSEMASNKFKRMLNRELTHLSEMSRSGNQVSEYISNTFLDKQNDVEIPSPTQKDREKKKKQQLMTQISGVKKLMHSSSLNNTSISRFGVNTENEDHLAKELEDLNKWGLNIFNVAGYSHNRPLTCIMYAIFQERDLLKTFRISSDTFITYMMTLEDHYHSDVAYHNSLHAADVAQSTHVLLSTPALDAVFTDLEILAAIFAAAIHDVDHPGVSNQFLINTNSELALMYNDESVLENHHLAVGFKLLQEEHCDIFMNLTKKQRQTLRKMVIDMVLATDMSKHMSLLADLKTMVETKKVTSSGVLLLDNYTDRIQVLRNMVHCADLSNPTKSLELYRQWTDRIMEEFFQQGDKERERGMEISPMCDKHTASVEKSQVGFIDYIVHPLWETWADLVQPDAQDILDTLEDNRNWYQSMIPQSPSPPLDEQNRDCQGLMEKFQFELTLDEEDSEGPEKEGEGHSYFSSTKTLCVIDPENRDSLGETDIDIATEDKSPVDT
structure (smiles),measurement,setting,value
CN1CCC(=C2c3ccccc3CCc3sccc32)CC1,Potency,[1],inactive
same,outcome,[2],inactive
same,Potency,[3],inactive
COC(=O)[C@H](Cc1ccccc1)NC(=O)[C@@H](N)CC(=O)O (H-Asp-Phe-OMe),Potency,[4],> 92 µM
same,Potency,[5],> 92 µM
same,Potency,[6],> 92 µM
same,Potency,[7],> 92 µM
same,Potency,[8],> 92 µM
same,Potency,[9],> 92 µM
same,Potency,[3],inactive
same,Potency,[10],inactive
same,Potency,[11],inactive
same,Potency,[12],inactive
same,Potency,[13],inactive
same,Potency,[14],inactive
same,Potency,[15],inactive
O=C(NCC1CCCCN1)c1cc(OCC(F)(F)F)ccc1OCC(F)(F)F (stereo not drawn),outcome,[16],inactive
same,"activity change, negative = inhibition",[17]; at 17.2 µM (top of the series),-8.46%
same,outcome,[2],inactive
O=C(NCCO[N+](=O)[O-])c1cccnc1,Potency,[1],inactive
same,Potency,[18],> 46 µM
same,Potency,[19],> 46 µM
same,Potency,[3],inactive
same,outcome,[20],inactive
Cc1cccc(CN2CCN(C(c3ccccc3)c3ccc(Cl)cc3)CC2)c1 (stereo not drawn),outcome,[16],inactive
same,outcome,[2],inactive
same,Potency,[18],> 20.6 µM
CC(C)Oc1ccc2c(=O)c(-c3ccccc3)coc2c1,outcome,[16],inactive
same,"activity change, negative = inhibition",[17]; at 17.2 µM (top of the series),5.32%
same,outcome,[2],inactive
same,Potency,[18],> 20.6 µM
Nc1cc(C(Cl)=C(Cl)Cl)c(S(N)(=O)=O)cc1S(N)(=O)=O,outcome,[16],inactive
same,"activity change, negative = inhibition",[17]; at 17.2 µM (top of the series),-0.14%
same,outcome,[2],inactive
same,Potency,[18],> 20.6 µM
same,Potency,[19],> 20.6 µM
same,Potency,[3],inactive
same,outcome,[20],inactive
O=c1ccc2ccc(O)c(O)c2o1,outcome,[16],inactive
same,"activity change, negative = inhibition",[17]; at 38 µM (top of the series),-9.14%
same,outcome,[2],inactive
same,Potency,[18],> 46 µM
same,Potency,[19],> 46 µM
same,Potency,[3],inactive
same,outcome,[20],inactive
CCCCC(CC)COC(=O)C(C#N)=C(c1ccccc1)c1ccccc1 (stereo not drawn),Potency,[4],> 92 µM
same,Potency,[5],> 92 µM
same,Potency,[6],> 92 µM
same,Potency,[7],> 92 µM
same,Potency,[8],> 92 µM
same,Potency,[9],> 92 µM
same,Potency,[12],inactive
same,Potency,[14],inactive
same,Potency,[15],inactive
O=C1NC(=O)C(c2ccccc2[N+](=O)[O-])=C1Nc1ccc(O)c(Cl)c1,Potency,[1],7.94 µM (active)
same,"activity change, negative = inhibition",[17]; at 38 µM (top of the series),-15.2%
same,outcome,[2],inactive
same,Potency,[18],> 46 µM
same,Potency,[19],> 46 µM
same,outcome,[20],inactive
CCOC(=O)C1=C(O)C(=O)N(Cc2ccccc2)C1,Potency,[1],1 µM (active)
same,Potency,[18],> 46 µM
same,Potency,[19],> 46 µM
